Test results from PubChem BioAssay AID1159580 (chemical genetic matrix, 2015).
Screen size: about 5,500 compounds; about 2,000 (36%) were called active. About 18% were inconclusive and are not listed. No stated cut-off is given here; in the data, active means normalized growth mostly below about 0.91 (no sharp cut-off); inconclusive means no clear call, values can overlap the other calls; inactive means mostly above about 0.92. This is one part of the list.

Assay: chemical genetic growth profiling, strain panel (AID 1159580);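 further: tested at 20 µM; growth read once vehicle control cultures reached saturation at 30 °C; 1 = growth at the plate median or of vehicle wells; lower values mean less growth of the strain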
Conditions: S. cerevisiae deletion strains, growth OD
[1] = locus YAR019C, strain CDC15, active compounds read low
[2] = locus YBL105C, strain PKC1, active compounds read low
[3] = locus YBR135W, strain CKS1, active compounds read low
[4] = locus YBR136W, strain MEC1, active compounds read low
[5] = locus YBR160W, strain CDC28, active compounds read low
[6] = locus YDL017W, strain CDC7, active compounds read low
[7] = locus YDL028C, strain MPS1, active compounds read low
[8] = locus YDL101C, strain DUN1, active compounds read low
[9] = locus YDL108W, strain KIN28, active compounds read low
[10] = locus YDL132W, strain cdc53, active compounds read low
[11] = locus YDL214C, strain PRR2, active compounds read low
[12] = locus YDR052C, strain DBF4, active compounds read low
[13] = locus YDR054C, strain cdc34, active compounds read low
[14] = locus YDR226W, strain ADK1, active compounds read low
[15] = locus YDR477W, strain SNF1, active compounds read low
[16] = locus YER123W, strain YCK3, active compounds read low
[17] = locus YER133W, strain GLC7, active compounds read low
[18] = locus YFL009W, strain cdc4, active compounds read low
[19] = locus YFL029C, strain CAK1, active compounds read low
[20] = locus YFR003C, strain YPI1, active compounds read low
[21] = locus YFR019W, strain FAB1, active compounds read low
[22] = locus YFR028C, strain CDC14, active compounds read low
[23] = locus YGR040W, strain KSS1, active compounds read low
[24] = locus YGR052W, strain FMP48, active compounds read low
[25] = locus YGR092W, strain DBF2, active compounds read low
[26] = locus YHR030C, strain SLT2, active compounds read low
[27] = locus YHR079C, strain IRE1, active compounds read low
[28] = locus YHR082C, strain KSP1, active compounds read low
[29] = locus YHR205W, strain SCH9, active compounds read low
[30] = locus YIL147C, strain SLN1, active compounds read low
[31] = locus YJL095W, strain BCK1, active compounds read low
[32] = locus YJL128C, strain PBS2, active compounds read low
[33] = locus YJL157C, strain FAR1, active compounds read low
[34] = locus YJR016C, strain ILV3, active compounds read low
[35] = locus YJR066W, strain TOR1 (second series), active compounds read low
[36] = locus YJR066W, strain TOR1, active compounds read low
[37] = locus YKL048C, strain ELM1, active compounds read low
[38] = locus YKL067W, strain YNK1, active compounds read low
[39] = locus YKL101W, strain HSL1, active compounds read low
[40] = locus YKL193C, strain SDS22, active compounds read low
[41] = locus YKL203C, strain TOR2, active compounds read low
[42] = locus YLR113W, strain HOG1, active compounds read low
[43] = locus YLR133W, strain CKI1, active compounds read low
[44] = locus YLR403W, strain SFP1, active compounds read low
[45] = locus YML070W, strain DAK1, active compounds read low
[46] = locus YMR001C, strain CDC5, active compounds read low
[47] = locus YMR205C, strain PFK2 (second series), active compounds read low
[48] = locus YMR277W, strain FCP1, active compounds read low
[49] = locus YNL006W, strain LST8, active compounds read low
[50] = locus YNL020C, strain ARK1, active compounds read low
[51] = locus YNL161W, strain CBK1, active compounds read low
[52] = locus YNL183C, strain NPR1, active compounds read low
[53] = locus YNL207W, strain RIO2, active compounds read low
[54] = locus YNL222W, strain SSU72, active compounds read low
[55] = locus YNL307C, strain MCK1 (second series), active compounds read low
[56] = locus YOL078W, strain AVO1, active compounds read low
[57] = locus YOL136C, strain PFK27, active compounds read low
[58] = locus YOR061W, strain CKA2, active compounds read low
[59] = locus YOR119C, strain RIO1, active compounds read low
[60] = locus YOR231W, strain MKK1, active compounds read low
[61] = locus YOR329C, strain SCD5, active compounds read low
[62] = locus YPL031C, strain PHO85, active compounds read low
[63] = locus YPL153C, strain RAD53, active compounds read low
[64] = locus YPL204W, strain HRR25, active compounds read low
[65] = locus YPL209C, strain IPL1, active compounds read low
[66] = locus YPL256C, strain CLN2, active compounds read low
[67] = locus YPR025C, strain CCL1, active compounds read low
[68] = locus YPR106W, strain ISR1, active compounds read low
[69] = locus YPR111W, strain DBF20, active compounds read low
[70] = strain NNK1, active compounds read low
[71] = strain TSCII, active compounds read low

Measured: normalized growth

CC(C)(C)NCC(O)COc1cccc2[nH]c(=O)[nH]c12 (stereo not given)
inactive: locus YAL040C, strain CLN3, active compounds read low 1.02 | locus YCL061C, strain MRC1 (second series), active compounds read low 1.01 | locus YDR150W, strain NUM1, active compounds read low 1 | locus YDR363W, strain ESC2, active compounds read low 1.01 | locus YER002W, strain NOP16, active compounds read low 1.02 | locus YJR075W, strain HOC1, active compounds read low 1.01 | locus YMR263W, strain SAP30, active compounds read low 1 | locus YNL175C, strain NOP13, active compounds read low 1.03 | locus YNL197C, strain WHI3, active compounds read low 1.02 | locus YNL224C, strain SQS1, active compounds read low 0.991 | locus YNL322C, strain KRE1, active compounds read low 1.03 | locus YOR083W, strain WHI5 (second series), active compounds read low 0.988 | locus YPL241C, strain CIN2, active compounds read low 1

N#C/C(=N/Nc1ccccc1)C(=O)c1ccccc1OC(F)(F)F
active: [26] 0.841 | [42] 0.816
inactive: [1] 0.922 | [2] 0.912 | [3] 0.91 | [4] 0.917 | [5] 0.916 | [6] 0.918 | [7] 0.918 | [8] 0.93 | [9] 0.912 | [10] 0.909 | [11] 0.877 | [12] 0.928 | [13] 0.922 | [14] 0.901 | [15] 0.88 | [16] 0.831 | [17] 0.898 | [18] 0.91 | [19] 0.919 | [20] 0.918 | [21] 0.903 | [22] 0.906 | [23] 0.853 | [24] 0.883 | [25] 0.797 | [27] 0.853 | [28] 0.9 | [29] 0.901 | [30] 0.912 | [31] 0.891 | [32] 0.89 | [33] 0.883 | [34] 0.918 | [35] 0.879 | [36] 0.885 | [37] 0.883 | [38] 0.895 | [39] 0.876 | [40] 0.919 | [41] 0.913 | [43] 0.87 | [44] 0.837 | [45] 0.879 | [46] 0.92 | [47] 0.91 | [48] 0.912 | [49] 0.915 | [50] 0.866 | [51] 0.915 | [52] 0.92 | [53] 0.905 | [54] 0.913 | [55] 0.893 | [56] 0.913 | [57] 0.845 | [58] 0.885 | [59] 0.909 | [60] 0.857 | [61] 0.922 | [62] 0.842 | [63] 0.882 | [64] 0.802 | [65] 0.915 | [66] 0.881 | [67] 0.919 | [68] 0.926 | [69] 0.904 | [70] 0.914 | [71] 0.902

N#C/C(=N/Nc1ccc(F)cc1)C(=O)c1ccccc1
inactive: [10] 0.906 | [11] 0.913 | [15] 0.756 | [16] 0.794 | [17] 0.885 | [21] 0.913 | [23] 0.693 | [24] 0.98 | [25] 0.769 | [27] 0.826 | [28] 0.762 | [29] 0.799 | [31] 0.731 | [32] 0.942 | [33] 0.907 | [35] 0.836 | [36] 0.654 | [37] 0.895 | [38] 0.872 | [39] 0.839 | [41] 0.883 | [43] 0.815 | [44] 0.721 | [45] 0.854 | [47] 0.821 | [50] 0.819 | [52] 0.657 | [55] 0.795 | [57] 0.885 | [58] 0.849 | [59] 0.783 | [60] 0.736 | [62] 0.701 | [63] 0.757
active: [1] 0.853 | [2] 0.855 | [3] 0.842 | [4] 0.844 | [5] 0.862 | [6] 0.858 | [7] 0.859 | [8] 0.903 | [9] 0.859 | [12] 0.84 | [13] 0.853 | [14] 0.832 | [18] 0.842 | [19] 0.841 | [20] 0.854 | [22] 0.855 | [26] 0.704 | [30] 0.842 | [34] 0.84 | [40] 0.873 | [42] 0.804 | [46] 0.841 | [48] 0.85 | [49] 0.853 | [51] 0.863 | [53] 0.83 | [54] 0.87 | [56] 0.852 | [61] 0.868 | [64] 0.653 | [65] 0.876 | [66] 0.747 | [67] 0.863 | [68] 0.886 | [69] 0.862 | [70] 0.883 | [71] 0.844
